Compound activity as filed in PubChem BioAssay.
PLCb3 inh = human PLC-beta3 inhibitors, primary screen, biochemical, fluorescence; 1-phosphatidylinositol 4,5-bisphosphate phosphodiesterase beta-3 (Homo sapiens), Q01970; Purified PLC-beta3, fluorogenic substrate; inhibition, % at 12.2 µM; actives 0.18% (n = 370,000); AID 720704, 2013;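 further: 0% = median of compound wells on plate and 100% = full blocker control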
GC-B act = human GC-B receptor activators, primary screen, HEK293 GC-B cells, cGMP TR-FRET, EC30 CNP. Atrial natriuretic peptide receptor 2 (Homo sapiens), P20594. 0% at EC30 CNP, 100% saturating CNP. activation, % at 10 µM. actives 0.11% (n = 370,000). AID 1920062, 2024;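 active means activation at 10 µM reaching about 35% in either raw or pattern-adjusted values, limit read from the data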
PLC-gamma1 inh = PLC-gamma1 enzyme inhibitors, primary screen, biochemical, fluorescence, purified enzyme; 1-phosphatidylinositol 4,5-bisphosphate phosphodiesterase gamma-1 (Homo sapiens), P19174; fluorogenic substrate; inhibition, % at 12.2 µM; actives 0.84% (n = 370,000); AID 720700, 2013; in the data active means inhibition above about 9.5%
NPR1 activator = GC-A stimulated cGMP production enhancers – HEK293 GC-A cells, cGMP TR-FRET, EC30 ANP, primary screen; actives 0.14% (n = 370,000); activation, % at 10 µM; 0% at EC30 ANP, 100% saturating ANP; Atrial natriuretic peptide receptor 1 (Homo sapiens), P16066; AID 1671463, 2021; in the data active means activation above about 40%
PLCg1 ctr = PLC-gamma1 enzyme inhibitors, counter-screen for PLC-beta3 inhibitor project, biochemical, fluorescence. actives 3.1% (n = 3,300). inhibition, % at 12.3 µM. shares compounds with PLC-gamma1 inh. purified PLC-gamma1, fluorogenic substrate. AID 743258, 2014; in the data active means inhibition above about 9.5%
PLCb3 confirm = PLC-beta3 inhibitor confirmation, biochemical, fluorescence, purified enzyme | fluorogenic substrate fluorescence | inhibition, % at 12.3 µM | actives 1% (n = 3,300) | shares compounds with PLC-gamma1 inh
* marks the source's active call; other numbers are inactive results; nt = not tested or not shown. An excerpt weighted towards active compounds, which were near 1.2% of everything screened. Unless noted, no stated cut-off is given here; in the data, active means inhibition above about 11%; inactive means the rest.

SMILES | PLCb3 inh | GC-B act | PLC-gamma1 inh | NPR1 activator | PLCg1 ctr | PLCb3 confirm
CCOc1ccc(NC(=S)Nc2ccccc2C2(C)CC2)cc1 | -4.8 | 2.5 | 0.1 | -1.6 | nt | nt
COc1cccc(S(=O)(=O)NCc2ccc(C(=O)N3CCN(c4ccccc4OC)CC3)cc2)c1 | -2.7 | 3.3 | 2.3 | 0.1 | nt | nt
COc1cc(NC(=O)C2CCCN(S(=O)(=O)c3ccccc3)C2)cc(OC)c1 (stereo not drawn) | -0.4 | -4.8 | 1.2 | -2.5 | nt | nt
COc1ccc(CNC(=O)C2(c3ccc(Cl)cc3)CC2)cc1 | 10.4 | -12.3 | 14.0* | -19.0 | -6.5 | 0.9
CCOc1ccc(NC(=O)CSCc2cnn(-c3ccccc3)c2-n2cccc2)cc1 | -4.6 | -5.9 | 10.1* | 0.1 | 0.7 | -6.9
CCc1ccccc1N(C(=O)c1snc(C(N)=O)c1N)C(C(=O)NCC1CCCO1)c1c[nH]c2ccccc12 (stereo not drawn) | -35.9 | -13.6 | -19.7 | -25.5 | nt | nt
O=C1CCN(Cc2ccc(O)cc2)CCN1[C@H](CO)c1ccccc1 | 3.8 | 1.9 | 9.7* | -3.1 | -1.9 | -0.9
CC1=NOC(=O)/C1=C/c1ccc(O)c(Cl)c1 | -1.3 | 4.5 | 5.4 | 12.1 | nt | nt
Cn1c(SCC(=O)NC2CCCCCC2)nnc1-c1ccco1 | -2.0 | -0.2 | 0.5 | 1.9 | nt | nt
O=c1cc2oc3cc(O)c(O)cc3c(-c3ccccc3[N+](=O)[O-])c-2cc1O | 8.7 | -12.3 | 12.9* | -19.5 | 17.2* | 8.8
COc1cc2[nH]c(=O)n(CCCCCC(=O)NC3CCCC3)c(=O)c2cc1OC | -4.7 | -2.2 | 10.3* | -7.0 | -0.4 | -5.6
Cc1ccccc1NS(=O)(=O)c1ccc(C)c(NS(C)(=O)=O)c1C | -1.5 | -0.2 | 9.9* | -3.2 | 2.3 | 0.5
O=C(CSc1nnc(CNc2cccc(Cl)c2)o1)OC1CCCCC1 | 0.7 | -7.0 | -2.3 | 19.8 | nt | nt
COC(=O)C1=C(C)N(Cc2ccccc2)C(=S)NC1c1ccc(Br)cc1 (stereo not drawn) | 3.7 | -16.4 | 9.7* | -14.7 | -1.1 | -0.1
O=C(NCCCN1CCOCC1)C(=O)NCCc1ccccc1 | 5.0 | 9.0 | 12.0* | 2.2 | -4.0 | -0.4
CC1CCN(C(=O)CSc2nc3c(cnn3-c3ccccc3)c(=O)[nH]2)CC1 | 0.4 | -11.7 | 0.2 | -0.9 | nt | nt
O=S(=O)(c1ccc(F)c(F)c1)N1CCN(Cc2ccc3c(c2)OCO3)CC1 | 4.2 | 3.7 | 11.5* | 0.3 | -0.3 | 0.0
COc1ccc(C(=O)NCCSc2ccc(C)cc2)cc1 | -1.6 | -1.1 | 1.3 | 1.6 | nt | nt
CC(=O)Nc1ccc(-c2csc(NC(=O)CN3C(=O)NC4(CCCC4)C3=O)n2)cc1 | -77.0 | -5.0 | -62.1 | 2.1 | nt | nt
Cc1ccc2nc3n(c(=O)c2c1)-c1ccccc1C(=O)NC3Cc1ccc(O)cc1 (stereo not drawn) | 4.7 | 10.4 | 10.1* | -6.7 | -6.3 | -6.5
Nc1cc(Cl)ccc1Oc1ccc2ccccc2c1 | -4.7 | -5.4 | 13.8* | 5.0 | -1.9 | -4.8
CC(NS(C)(=O)=O)C(c1cccs1)N1CCN(C)CC1 (stereo not drawn) | 3.2 | 2.6 | 10.8* | 3.5 | -4.4 | 0.3
Cn1c(N)c(C(=O)COC(=O)c2cc(-c3ccco3)nc3ccccc23)c(=O)n(C)c1=O | -22.0 | 2.6 | -13.8 | -2.2 | nt | nt
CC(=O)Nc1cc(C(=O)OCC(=O)c2ccc(C)cc2)ccc1C | 3.5 | -7.0 | 3.7 | 7.4 | nt | nt
Cc1cc(F)cc(-c2cc(C(=O)NCc3cccc(Cl)c3)[nH]n2)c1 | 2.0 | 4.1 | 10.2* | 3.3 | -5.0 | -5.6
SMILES | PLCb3 inh | GC-B act | PLC-gamma1 inh | NPR1 activator | PLCg1 ctr | PLCb3 confirm
OC(COc1c(Cl)cc(Cl)cc1Cl)CN1CCCCC1 (stereo not drawn) | 9.7 | -6.4 | 14.9* | -0.7 | -2.7 | 1.4
CCn1cnc2scc(-c3ccc(OC)cc3)c2c1=O | -13.1 | -1.4 | -6.3 | -1.0 | nt | nt
CC(C)(C)c1cc(=O)n(-c2ccccc2)[nH]1 | 8.8 | -3.6 | 27.6* | 3.9 | 7.0 | 2.2
O=C(N/N=C/C(Cl)=C/c1ccc([N+](=O)[O-])cc1)C(=O)Nc1cccc(C(=O)O)c1 | 6.3 | 0.0 | 13.0* | -0.3 | -22.5 | -18.7
COC(=O)C[C@H]1CC[C@@H]2[C@@H](COc3ccc(NC(=O)c4ccno4)cc3C(=O)N2C)O1 | 0.8 | -0.3 | 0.5 | 1.7 | nt | nt
C=CCCC(=O)N1CCCC(Cc2cccc(Cl)c2)(C(=O)OCC)C1 (stereo not drawn) | 1.6 | -11.5 | 11.6* | -10.5 | -2.7 | -6.8
CN(C)C(=O)c1ccccc1Sc1cc(Cl)ccc1Cl | -0.9 | -1.2 | 15.2* | -2.1 | -2.6 | -0.6
O=C(Nc1nnc(Cc2ccccc2)s1)c1ccccc1 | -6.8 | 3.8 | -0.6 | -2.1 | nt | nt
CCOc1cccc(C2CC(=O)Nc3cc(OC)c(OC)cc32)c1 (stereo not drawn) | -4.2 | -1.9 | -1.5 | -3.5 | nt | nt
O=C(NC(=S)Nc1ccc(NC(=O)c2cccs2)cc1)c1ccco1 | 14.8* | -2.6 | 6.7 | -0.1 | -0.2 | 5.2
Cc1ccccc1Cn1c(-c2cncs2)nc2ccccc21 | -2.9 | 16.0 | 1.5 | 22.1 | nt | nt
O=C(O)[C@@H]1CCCN1C(=O)c1ccccc1N1C(=O)[C@@H]2Cc3c([nH]c4ccccc34)C(c3cccc(Cl)c3)N2C1=O (stereo partly drawn) | -45.6 | 30.3 | -33.6 | 25.4 | nt | nt
Cc1c(C(=O)N2CCN(c3ccc(C(F)(F)F)cn3)CC2)oc2ccccc12 | -6.5 | -2.4 | -4.5 | 0.9 | nt | nt
O=c1c2ccccc2nc(SCc2ccccc2F)n1C1CCCC1 | -0.7 | -0.1 | 0.2 | 4.9 | nt | nt
CCSc1cc(C)nc2ncnn12 | 13.7* | 1.4 | 13.1* | -0.2 | -12.9 | -5.8
O=C(Cc1ccccc1)Nc1ccc(N2CCOCC2)cc1 | -2.2 | -4.1 | -0.3 | 5.8 | nt | nt
CCn1c(N)nc2c1c(=O)n(C)c(=O)n2C | 0.4 | -2.3 | 3.1 | 3.7 | nt | nt
CCOc1ccc(-n2nnnc2SCC(=O)Nc2ccc(NC(C)=O)cc2)cc1 | -1.3 | 1.9 | -0.4 | -1.8 | nt | nt
CCOc1ccc(NC(=O)c2cn(-c3ccc(OCC)cc3)c(=O)c3cc(OC)c(OC)cc23)cc1 | -5.6 | 28.6 | -3.5 | 19.1 | nt | nt
O=C(c1ccccc1)N1CCN(c2ccc([N+](=O)[O-])c(NCc3cccnc3)c2)CC1 | 0.0 | -3.4 | 9.7* | 2.8 | -1.1 | -0.3
